Compounds with a hit are over-represented: about 10% of the library has one in this group of screens.
PNC inhibitor: inhibitors of perinucleolar compartment assembly. PC3M PTB-GFP, PNC prevalence imaging, 16 h; stronger effect = lower value. activity change (PNC), negative = inhibition, % at 10 µM. 140,000 tested, 3.1% active. AID 2417;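 active means readout at or below -70, meaning at least 70% loss of cells showing the perinucleolar compartment, a nuclear body marking cancer cells; inconclusive means readout between -30 and a set limit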
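PC3M cells stably expressing PTB-GFP, 750–1000 cells/well, treated 16 h at 37 °C with compound (23 nl of library stock), in duplicate. After paraformaldehyde fixation and Hoechst stain, imaged at 20x; PNC prevalence scored by image analysis.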
HPGD inh: HPGD (human) dehydrogenase inhibition; Potency, µM, hits mostly inhibitors; 150,000 tested, 4.3% active; purified HPGD, NADH fluorescence kinetic, PGE2 substrate; P15428
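NADH formation kinetics: reaction with 30 uM PGE2 and 1 mM NAD+ (final), 20 nM enzyme, Tris-HCl pH 8 with Tween 20, after 15 min compound preincubation at room temperature. Fluorescence change, last versus first of five reads.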
ALOX12 inhib: inhibitors of human 12-lipoxygenase (ALOX12); purified 12-hLO, xylenol orange hydroperoxide absorbance; Potency, µM (highest dose often 57.1 µM), most hits filed as inhibitors; 150,000 tested, 0.12% active; AID 1452; active means well fitted inhibition curve with a large enough effect; inconclusive means small, poorly fitted or top-dose-only effect; further: nearly all actives have a fitted effect of over 55% in size
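Purified human 12hLO (150 nM final) was preincubated with compounds for 15 min at room temperature in 25 mM Hepes pH 7.0, 0.01% Triton X-100, then reacted with 40 uM arachidonic acid for 30 min. Hydroperoxide was detected with ferrous iron/xylenol orange.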
Lamin A splicing: LMNA splicing modulation | HeLa LMNA splicing GFP/RFP minigene ratio, 48 h | Potency, µM (top dose mostly 46.1 µM), most hits filed as inhibitors | 200,000 tested, 0.01% active | AID 1487; active means well fitted inhibition curve with a large enough effect in the signal ratio, with a control signal flat, not every such curve was filed as active; inconclusive means small, poorly fitted or top-dose-only effect, or effect the other way, or a change in a side signal; the % refers to the signal ratio
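S3 HeLa stable clones carrying a lamin A-EGFP splicing minigene plus DsRed2 were seeded at 600 cells/well in Opti-MEM with 2% FBS, pin-dosed and incubated 48 h at 37°C. Acumen cytometry (488 nm) gave the GFP/RFP total-intensity ratio.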
ALDH1A1 inh: ALDH1A1 (human) enzyme inhibition. P00352. Purified ALDH1A1, NADH fluorescence, propionaldehyde substrate. Potency, µM (series often up to 75.3 µM), usual class: inhibitors. 220,000 tested, 7.3% active
Target sequence (P00352 whole entry, looked up): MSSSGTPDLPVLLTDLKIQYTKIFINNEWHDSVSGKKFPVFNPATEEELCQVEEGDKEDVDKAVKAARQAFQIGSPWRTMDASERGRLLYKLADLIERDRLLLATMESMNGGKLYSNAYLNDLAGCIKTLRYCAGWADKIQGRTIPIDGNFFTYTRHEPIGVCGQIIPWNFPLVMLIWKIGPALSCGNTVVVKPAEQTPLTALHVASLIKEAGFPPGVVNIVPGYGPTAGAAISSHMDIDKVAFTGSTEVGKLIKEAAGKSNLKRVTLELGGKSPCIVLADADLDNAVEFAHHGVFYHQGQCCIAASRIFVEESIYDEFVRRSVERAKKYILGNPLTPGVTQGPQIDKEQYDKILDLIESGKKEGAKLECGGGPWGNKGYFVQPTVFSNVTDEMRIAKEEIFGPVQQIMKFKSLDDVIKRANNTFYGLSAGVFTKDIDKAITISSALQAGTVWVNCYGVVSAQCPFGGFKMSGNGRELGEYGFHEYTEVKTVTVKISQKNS
Large screens that a line does not name were inactive. Unless noted, the call rests on the fitted dose curve; in most records, active means well fitted inhibition curve with a large enough effect (not every such curve was filed as active); inconclusive means small, poorly fitted or top-dose-only effect, or another doubt; inactive means no such curve, though single readings can be large or run the other way.

CN1CCN(C(=O)C2(NC(=O)Nc3ccccc3Cl)CCCCC2)CC1	PNC inhibitor inconclusive
CCc1nc(SCc2cc(Cl)ccc2OC)n[nH]1	HPGD inh 13µM
NC(=O)C1CCN(C(=O)c2ccc3c(=O)n(Cc4ccco4)c(SCC(=O)c4ccccc4)nc3c2)CC1	ALDH1A1 inh 14µM (no result: PNC inhibitor, HPGD inh, ALOX12 inhib, Lamin A splicing)
COc1ccc(-n2cccc2C=O)cc1	ALDH1A1 inh 11.2µM
COc1ccc(-c2nc(-c3ccccc3)c(Nc3c(C)cccc3C)o2)cc1	none (no result: PNC inhibitor, Lamin A splicing)
COCC(C)NC(=O)c1cc(-c2ccc(OC)c(OC)c2)on1 (stereo unspecified)	PNC inhibitor -83
COc1ccc(S(=O)(=O)NCCc2sc(-c3cccnc3)nc2C)cc1	none (no result: PNC inhibitor, HPGD inh, ALOX12 inhib, ALDH1A1 inh)
COc1cc(OC)cc(-c2nc3cc(C)ccc3o2)c1	PNC inhibitor -116.6, HPGD inh inconclusive, ALDH1A1 inh inconclusive
CCC(=O)NC(=S)NNC(=O)c1ccccc1[N+](=O)[O-]	ALDH1A1 inh 10µM (no result: PNC inhibitor, HPGD inh, ALOX12 inhib)
O=C(CSc1nnc(-c2ccc(Cl)cc2)n1Cc1ccco1)NCc1ccc2c(c1)OCO2	ALDH1A1 inh inconclusive
O=C(Nc1ccccc1OC(F)F)c1cc2c(s1)CCC2	PNC inhibitor inconclusive, ALDH1A1 inh inconclusive
COc1ccccc1CNC(=O)CC(C)C	HPGD inh 25.1µM
O=C(O)C1CC=CCC1C(=O)Nc1ccc2c(c1)OCCO2 (stereo unspecified)	PNC inhibitor -118.8, ALDH1A1 inh inconclusive
COc1cccc(-n2cc(C(=O)Nc3cccc(C(F)(F)F)c3)c3ccccc3c2=O)c1	none (no result: PNC inhibitor, HPGD inh, ALOX12 inhib, ALDH1A1 inh)
COc1cc(OC)c(C2C(C#N)=C(N)Oc3cc(C)n(CCCN4CCOCC4)c(=O)c32)cc1OC (stereo unspecified)	ALDH1A1 inh inconclusive
COc1ccccc1NC(=O)CN1CCN(CC(=O)Nc2ccc(F)cc2)CC1	ALDH1A1 inh 25µM
C=CCNC(=S)NNC(=O)c1ccc(=O)n(Cc2ccc(Cl)cc2Cl)c1	none (no result: PNC inhibitor, HPGD inh, ALOX12 inhib, Lamin A splicing)
O=C1OC2(c3ccc(O)cc3Oc3cc(O)ccc32)c2ccccc21	none (no result: PNC inhibitor, Lamin A splicing)
O=C(c1ccc(Cl)nc1)N1CCc2ccccc2C1	PNC inhibitor inconclusive, HPGD inh 7.94µM
COc1ccccc1CCn1c(=O)c(C)nc2cncnc21	none (no result: PNC inhibitor, Lamin A splicing)
CC(C)(C)c1ccc2c(c1)N(CC(=O)O)C(=O)CO2	ALDH1A1 inh 3.2µM
O=C(O)C1CCCNC1 (stereo unspecified)	PNC inhibitor -82.7, Lamin A splicing inconclusive
COc1cccc(C2CC(=O)N3CN(c4ccccc4F)CSC3=C2C#N)c1 (stereo unspecified)	HPGD inh inconclusive, ALDH1A1 inh 25µM
Cc1ccccc1C(=O)c1cccn1CC(=O)NCC1CCCO1 (stereo unspecified)	none (no result: HPGD inh)
O=C(NCc1nnc2c3ccccc3c(-c3ccccc3)nn12)c1ccccc1Cl	Lamin A splicing inconclusive
Cc1ccc(NC2Nc3cc(C)nn3S2)c(C)c1 (stereo unspecified)	ALDH1A1 inh inconclusive (no result: PNC inhibitor, HPGD inh, ALOX12 inhib)
OCCSc1ncnc2c1oc1ccccc12	HPGD inh 25µM, ALDH1A1 inh inconclusive
O=c1cc(-c2ccc(O)cc2)oc2ccccc12	none (no result: PNC inhibitor, HPGD inh, ALOX12 inhib)
Cc1ccccc1NC(=O)CSc1n[nH]c(-c2ccco2)n1	none (no result: PNC inhibitor, HPGD inh, ALOX12 inhib)
O=S(=O)(Nc1ccc(-c2cn3ccsc3n2)cc1)c1ccc2c(c1)OCCO2	HPGD inh inconclusive, Lamin A splicing inconclusive
CC1Cc2ccccc2N1C(=O)CSc1nnnn1C(C)C (stereo unspecified)	ALDH1A1 inh 28µM

Assay outcomes: PubChem, National Center for Advancing Translational Sciences (NCATS)
